HT1080NT lethal: qHTS for induction of synthetic lethality in tumor cells producing 2HG: qHTS for the HT-1080-NT fibrosarcoma cell line | HT-1080-NT fibrosarcoma viability, CellTiter-Glo ATP luminescence, 48 h | Potency, µM (highest dose often 46.1 µM), inactives show at the top dose activity, negative = less viability, actives largely listed as cytotoxic | hit rate 1.6% among 360,000;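 also: NT is the 2HG producing partner of a matched IDH1 knockdown line; potency is read from the fitted curve at half-maximal effect; 0% = DMSO-treated cells and -100% = media-only wells without cells; nearly all actives have a fitted effect of over 55% in size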
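Viability by CellTiter-Glo luminescence after 48 h compound exposure at 37C of HT-1080-NT cells (750/well, RPMI, 5% FBS). % activity scaled between DMSO wells and medium-only wells, then curve-fitted and categorized by curve class.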
HT1080 IDH1KD tx: qHTS for induction of synthetic lethality in tumor cells producing 2HG: qHTS for the HT-1080-IDH1KD cell line; HT-1080 IDH1 knockdown viability, ATP luminescence, 48 h; Potency, µM (top dose mostly 46.1 µM), for the others: at the top dose activity, negative = toxicity, hits mostly cytotoxic; hit rate 2% among 360,000; AID 686971, 2013;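 also: potency is read from the fitted curve at half-maximal effect; 0% = DMSO wells and -100% = cell-free medium wells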
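% activity derives from luminescence (CellTiter-Glo), normalised to DMSO and no-cell wells. HT-1080-IDH1KD cells, 750/well, had 48 h compound exposure at 37 °C.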
IL1B secr inh: qHTS for Inhibitors of Inflammasome Signaling: IL-1-beta AlphaLISA Primary Screen | AID 743279, 2014 | THP-1 LPS/ATP IL-1B secretion, AlphaLISA, 16 h; hits give low values | activity change, % at 57.5 µM | hit rate 4.7% among 360,000; in the data active = activity change below about -50%; inconclusive = mostly about -30% to -49%
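THP-1 cells pretreated 1 hr with compounds (up to 57.5 uM final), then stimulated with LPS (250 ng/mL final) plus ATP (1.25 mM final); secreted IL-1B measured by AlphaLISA after 16 hr, decreased signal indicating inhibition.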
TDP1 cell CPT: qHTS for Inhibitors of human tyrosyl-DNA phosphodiesterase 1 (TDP1): qHTS in cells in presence of CPT | chicken DT40 Tdp1-/-;hTDP1 cells + 20 nM CPT, ATP luminescence, 48 h | Potency, µM (titrated, usually from 46.2 µM), for inactives: at the top dose activity change, negative = growth inhibition, usual class: inhibitors | hit rate 12% among 420,000 | AID 686979, 2013; also: potency is read from the fitted curve at half-maximal effect; nearly all actives have a fitted effect of over 55% in size
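Cell growth measured by CellTiter-Glo luminescence after a minimum 48 h, 37 C compound exposure with 20 nM CPT in Tdp1-knockout DT40 cells stably expressing hTDP1, seeded 400/well; qHTS titration format.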
DT40 TDP1 no CPT: qHTS for Inhibitors of human tyrosyl-DNA phosphodiesterase 1 (TDP1): qHTS in cells in absence of CPT; Potency, µM (doses to about 46.2 µM), for inactives: at the highest dose activity change, negative = growth inhibition, hits mostly inhibitors; hit rate 15% among 420,000; DT40 Tdp1-/- hTDP1 cells, no CPT, ATP luminescence, 48 h; also: potency is read from the fitted curve at half-maximal effect; nearly all actives have a fitted effect of over 55% in size
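Camptothecin absent (DMSO only). Human TDP1-complemented DT40 knockout cells, 400 cells/well, 37 °C for minimum 48 hr; ATP measured via CellTiter-Glo, 30 min dark incubation, luminescence.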
* marks the source's active call; other numbers are inactive results; ? = inconclusive; / = not tested or not shown. Rows were chosen to be rich in hits. Some 19% of all compounds tested hit in one or more screens of this group. Unless noted, calls follow the shape of the dose curve; as a rule, active = well fitted curve in the direction sought with a large enough effect; inconclusive = small, poorly fitted or top-dose-only effect, or another doubt; inactive = no such curve, though single readings can be large; an effect the other way counts as inactive or inconclusive. Unless noted, % is scaled to controls: 0 for no effect and ±100 for the full control effect.

SMILES	HT1080NT lethal	HT1080 IDH1KD tx	IL1B secr inh	TDP1 cell CPT	DT40 TDP1 no CPT
COc1cc(=O)n2c(c1C(=O)NC(C)c1ccco1)CCN(C(=O)c1[nH]c(C)cc1C)CC2 (configuration not stated)	/	/	/	3%	0%
COc1ccc(C/C(C)=N/NC(=O)c2cccnc2)cc1	0%	4%	3	-10%	-13%
CC(=O)Nc1ccc(S(=O)(=O)N(Cc2ccco2)CC2CCCO2)cc1 (configuration not stated)	5%	20%	16	-1%	?
Cc1ccc(-n2nc(CO)c(C(=O)NCCCc3ccccc3)n2)cc1	/	/	/	?	23µM*
COc1cc(/C=C2\SC(c3ccc(C)cc3)=NC2=O)cc(OC)c1O	9%	-3%	-12	-23%	?
O=C1N(Cc2ccccc2Cl)c2ccccc2C1(O)c1c[nH]c2ccccc12 (configuration not stated)	/	/	/	16µM*	?
Cn1c(=O)c2c(nc(Sc3ncnn3CC(=O)N3CCOCC3)n2C)n(C)c1=O	-1%	1%	10	1%	0%
CC(C)c1ccc(NC(=O)c2cc(S(=O)(=O)N3CCCCC3)c[nH]2)cc1	20%	10%	0	-1%	-19%
Cc1ccc(NC(=O)CN(C)C(=O)Cc2ccc(Cl)cc2Cl)cc1	-7%	-14%	-27	2%	-24%
O=C(NCc1ccccc1Cl)c1ccc2nc[nH]c2c1	0%	3%	-2	-26%	?
CCN1CCN(c2nc(-c3cccnc3)nc3ccccc23)CC1	-27%	-1%	-2	-23%	-13%
Cc1cc(C)cc(NC(=O)C2CCCN(S(=O)(=O)c3cccc4nsnc34)C2)c1 (configuration not stated)	/	/	/	18µM*	16µM*
CCOC(=O)c1c(C)oc2c1c(CN1CCN(C(=O)OCC)CC1)c(O)c1ccccc12	-10%	?	?	?	21µM*
O=Cc1ccc(-c2cc(Cl)ccc2Cl)[nH]1	-6%	7%	-19	2%	-11%
Cc1ccc(O)c(/C=N/NC(=O)Cc2ccc(Cl)cc2)c1	?	13µM*	95	?	?
CCOc1ccc(N=Cc2ccc(N(C)C)cc2)c(O)c1	-21%	-15%	18	15µM*	7.3µM*
CCOCCCNC(=O)c1cc2cc3cc(OC)ccc3nc2o1	5%	0%	-2	16µM*	-29%
CCCCCCCC/C=C\CCCCCCCCN	/	/	/	-1%	-8%
COC(=O)c1ccccc1NC(=O)CCCn1nc(C)c2sc3ccccc3c2c1=O	/	/	/	-19%	?
CC[C@]12c3[nH]c4cc(-c5ccco5)ccc4c3CCN1C(=O)[C@@H](CC(=O)NCCN1CCOCC1)C[C@@H]2C(=O)N1CCN(C(=O)c2ccco2)CC1	7%	4%	-1	-13%	-16%
Cc1ccc(NCC(=O)Nc2cccc(S(=O)(=O)N(C)C)c2)cc1S(=O)(=O)N1CCCCCC1	-19%	?	?	8.2µM*	7.3µM*
Oc1ccc(/C=N/Nc2ccc3ccccc3c2)c(O)c1	-29%	-21%	-14	-6%	-12%
O=C(CCNc1cccc(Cl)c1)c1cccs1	0%	?	0	10µM*	15µM*
COc1cc(CCN(C(=O)c2cc3ccccc3[nH]2)C(c2ccccn2)c2nc3ccccc3[nH]2)cc(OC)c1 (configuration not stated)	-1%	?	-10	?	?
COc1ccc(CCNC(=O)c2cc(=O)[nH]c3ccc(S(=O)(=O)N4CCCCC4)cc23)cc1OC	/	/	/	2%	-17%

Screens from PubChem BioAssay.
